For one assay, the target named is Solute carrier family 2, facilitated glucose transporter member 1 (Homo sapiens) (UniProt P11166). As to the kind of experiment: ST_JUDE_LEISH: Cytotoxicity at 2uM final concentration against transgenic Leishmania Mexicana promastigotes LmGLUT1 that are glucose transport deficient and complemented with the human glucose transporter GLUT1. Activity is measured by DNA content using SYBR green in vitro. In kind it is functional.
Sequence of Solute carrier family 2, facilitated glucose transporter member 1 (Homo sapiens) (P11166 whole entry): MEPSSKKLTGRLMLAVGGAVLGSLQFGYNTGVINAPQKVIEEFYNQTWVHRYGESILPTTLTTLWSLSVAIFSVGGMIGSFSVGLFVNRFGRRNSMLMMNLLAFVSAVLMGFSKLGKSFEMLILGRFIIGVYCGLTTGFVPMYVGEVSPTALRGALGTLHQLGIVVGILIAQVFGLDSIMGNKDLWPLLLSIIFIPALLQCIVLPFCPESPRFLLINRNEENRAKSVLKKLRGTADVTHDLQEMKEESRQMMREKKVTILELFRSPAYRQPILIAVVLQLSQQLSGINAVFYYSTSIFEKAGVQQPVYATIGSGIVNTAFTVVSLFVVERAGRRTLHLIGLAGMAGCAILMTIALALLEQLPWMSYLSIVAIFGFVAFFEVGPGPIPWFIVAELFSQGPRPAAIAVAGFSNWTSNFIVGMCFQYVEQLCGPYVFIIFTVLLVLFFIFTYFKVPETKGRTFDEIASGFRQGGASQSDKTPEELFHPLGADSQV
As to `CC(C)N(Cc1cnc2nc(N)nc(N)c2n1)c1ccc(Cl)c(Cl)c1`, the inhibition came out at 1.77%.

Turning to `Cc1cc(C2CCN(CCCCNC(=O)c3ccc(-c4ccc(C#N)cc4)cc3)CC2)c(C)cc1O`, the inhibition was found to be 4.77%.

Regarding `O=C(Nc1ccc(S(=O)(=O)N2CCOCC2)cc1)c1cc(-c2cc(Cl)ccc2O)n[nH]1`, the inhibition amounted to 0.98%.

Consider `CS(=O)(=O)NCCCNCc1ccc(-c2ccc(-c3nc4cc(F)ccc4[nH]3)s2)cc1`, for which the inhibition was -2.43%.

With `Cc1ccccc1Nc1nc(NCCc2ccccc2)nc2ccccc12`, the inhibition turned out to be 49.2%.

For the compound `COc1cc2nc(N3CCC(CNC(=O)c4ccc(-c5ccccc5)cc4)CC3)nc(N)c2cc1OC`, the inhibition was 1.43%.

Take `Cc1cc(-c2c[nH]c3ncc(-c4cccc5ncccc45)cc23)ccc1C(=O)O`: the inhibition amounted to 0.89%.

Consider `COc1ccc(C=CC(=O)NC(=O)c2ccccc2OC(=O)c2ccccc2)cc1OC`, for which the inhibition worked out at 2.48%.

For `NC(=O)c1ccsc1NC(=O)CNC(c1ccc(F)cc1)c1cccs1` (stereo not given), the inhibition was determined as 2.48%.

Turning to `Cc1ccc(NC(=O)c2ccc3ncccc3c2)cc1OC1CCN(Cc2ccc(F)cc2)CC1`, the inhibition was determined as 6.67%.

For the compound `COc1ccc(Nc2nc(C)cc(NCc3ccc(-c4c(C)noc4C)cc3)n2)cc1`, the inhibition stood at 17.4%.

As to `Cc1nnsc1C(=O)Nc1ccc(-c2ccc(-c3nc4cccc(C)c4[nH]3)s2)cc1`, the inhibition turned out to be 5.61%.

As to `Cc1cccc(CNc2nc(C)cc(N[C@@H](Cc3ccccc3)C(=O)NCc3cccc(F)c3)n2)c1`, the inhibition amounted to 6.42%.

As for `O=C(/C=C/c1ccc(Cl)c(Cl)c1)NCCCCCCN1CCN(C(=O)Nc2ccc(C(F)(F)F)cc2)CC1`, the inhibition is 2.86%.

On to `COc1ccc2nccc([C@@H](O)CN3CCC(NCc4ccc5nnsc5c4)CC3)c2c1`, for which the inhibition is -1.03%.

On to `O=C(N[C@H](Cc1ccc(Cl)cc1)C(=O)N1CCN(c2ccnc3cc(Cl)ccc23)CC1)[C@H]1Cc2ccccc2CN1`, for which the inhibition came out at 0.9%.

Consider `Nc1ncc(-c2cn[nH]c2)cc1-c1nc2ccc(F)cc2[nH]1`, for which the inhibition was determined as 2.58%.

On to `COc1ccc(/C=C/C(=O)Nc2ccc(-c3ccncc3)cc2)cc1CCCN(C)C`, for which the inhibition was determined as 6.87%.

Turning to `N#Cc1c(N)nc(SCC(=O)Nc2cc(C(F)(F)F)ccc2Cl)c(C#N)c1-c1cccs1`, the inhibition turned out to be 1.06%.

Turning to `CCCN(CCCN(CCCN(CCC)C(C)C)c1cc(C)nc(Nc2ccc(Cl)cc2)n1)C(C)C`, the inhibition came to 9.21%.

Consider `c1ccc(-c2ccc(-c3csc(Nc4ccncc4)n3)cc2)cc1`, for which the inhibition amounted to 0.44%.

As for `COc1cccc(C(=O)NCCc2cccc(Cl)c2)c1Oc1ccccc1`, the inhibition worked out at 1.18%.

For the compound `CN1CCN(Cc2ccc(-c3cc4nccc(Nc5ccc(Oc6ccccc6)cc5)c4cc3Cl)o2)CC1`, the inhibition was 1.96%.

Turning to `Cc1noc(C)c1CN1Cc2ccccc2OC2(CCN(Cc3c[nH]c4cnccc34)CC2)C1`, the inhibition was -0.38%.

As for `O=C(/C=C/c1ccc(Cl)c(Cl)c1)NCCCCCCN1CCCN(C(=O)Nc2cc(Cl)cc(Cl)c2)CC1`, the inhibition was found to be 0.67%.

As to `CC(=O)Nc1ccc(CN2CCN(C(c3ccc(F)cc3)c3ccc(F)cc3)CC2)cc1`, the inhibition turned out to be 5.18%.

Consider `COc1cc(NC(=O)/C=C/c2cc3ccccc3n2C)ccc1OCCN(C(C)C)C(C)C`, for which the inhibition stood at 4.23%.

With `COc1cc2nc(NCC3CCCO3)n3nc(-c4ccccc4)nc3c2cc1OC` (stereo not given), the inhibition is 8.44%.

Take `Cc1ccc2[nH]c(-c3cc(-c4cccc(CCN5CCOCC5)c4)cnc3N)nc2c1`: the inhibition came to 4.66%.

Turning to `O=C(Nc1ccc(CN2CCN(S(=O)(=O)c3cccc(Cl)c3)CC2)cc1)c1cccs1`, the inhibition was 3.93%.

As to `Cc1cc(-c2cccc3c(NC(=O)N4CCc5cc6nccc(N7CCN8CCC[C@H]8C7)c6cc54)cccc23)cc(C)n1`, the inhibition came to 4.48%.

Take `CCN(CC)CCCC(C)Nc1cc(C)nc2cc(Cl)ccc12` (stereo not given): the inhibition worked out at 0.9%.

Consider `CCc1ccc(-c2nc3cc(NC(=O)c4ccc([N+](=O)[O-])o4)ccc3o2)cc1`, for which the inhibition is 1.01%.

For the compound `CN(CCCNCc1cccc2ccccc12)CCCNCc1cccc2ccccc12`, the inhibition stood at 1.31%.

Take `COc1ccc(Cc2nc3c(n2C(C)=O)SC(c2ccc(Cl)c(Cl)c2)=NN3C(C)=O)cc1`: the inhibition came to 0.08%.

For `O=C(/C=C/c1ccc(Cl)c(Cl)c1)N1CCC(CN2CCC(c3c[nH]c4ncccc34)CC2)CC1`, the inhibition turned out to be 4.3%.

As for `O=S(=O)(NCCN1CCCC1)c1ccc(-c2cccc(CNCc3ccc(F)cc3)c2)cc1F`, the inhibition was 3.24%.

On to `CCNC1=NC2=C(CC(C(C)(C)C)CC2)C2(CCC(C(C)(C)C)CC2)S1` (stereo not given), for which the inhibition was determined as 4.57%.

Regarding `O=C(NCc1cccc(CN2CCOCC2)c1)c1cc(Br)cc(N2CCN(c3ccncc3)CC2)c1`, the inhibition was determined as 0.32%.

Turning to `CNC(=O)c1cnc(Nc2ccc(N3CCOCC3)cc2)nc1Nc1cccc(O)c1`, the inhibition worked out at 3.92%.

The target of a further assay is Hexose transporter 1 (Plasmodium falciparum) (UniProt O97467). Kind of assay: ST_JUDE_LEISH: Cytotoxicity at 2uM final concentration against transgenic Leishmania Mexicana promastigotes LmPfHT that are glucose transport deficient and complemented with the Plasmodium falciparum hexose transporter. Activity is measured by DNA content using SYBR green in vitro. In kind it is functional.
Take `CC(C)N(Cc1cnc2nc(N)nc(N)c2n1)c1ccc(Cl)c(Cl)c1`: the inhibition stood at 1.12%.

Turning to `Cc1cc(C2CCN(CCCCNC(=O)c3ccc(-c4ccc(C#N)cc4)cc3)CC2)c(C)cc1O`, the inhibition came out at 3.77%.

For `O=C(Nc1ccc(S(=O)(=O)N2CCOCC2)cc1)c1cc(-c2cc(Cl)ccc2O)n[nH]1`, the inhibition came out at 0.88%.

For `CS(=O)(=O)NCCCNCc1ccc(-c2ccc(-c3nc4cc(F)ccc4[nH]3)s2)cc1`, the inhibition is -1.55%.

In the case of `Cc1ccccc1Nc1nc(NCCc2ccccc2)nc2ccccc12`, the inhibition was determined as 37.4%.

Consider `COc1cc2nc(N3CCC(CNC(=O)c4ccc(-c5ccccc5)cc4)CC3)nc(N)c2cc1OC`, for which the inhibition turned out to be 1.28%.

In the case of `Cc1cc(-c2c[nH]c3ncc(-c4cccc5ncccc45)cc23)ccc1C(=O)O`, the inhibition is 0.55%.

Consider `COc1ccc(C=CC(=O)NC(=O)c2ccccc2OC(=O)c2ccccc2)cc1OC`, for which the inhibition is 2.16%.

`NC(=O)c1ccsc1NC(=O)CNC(c1ccc(F)cc1)c1cccs1` (stereo not given): the inhibition was 2.01%.

As for `Cc1ccc(NC(=O)c2ccc3ncccc3c2)cc1OC1CCN(Cc2ccc(F)cc2)CC1`, the inhibition worked out at 3.46%.

In the case of `COc1ccc(Nc2nc(C)cc(NCc3ccc(-c4c(C)noc4C)cc3)n2)cc1`, the inhibition was 13.9%.

Take `Cc1nnsc1C(=O)Nc1ccc(-c2ccc(-c3nc4cccc(C)c4[nH]3)s2)cc1`: the inhibition is 2.76%.

Consider `Cc1cccc(CNc2nc(C)cc(N[C@@H](Cc3ccccc3)C(=O)NCc3cccc(F)c3)n2)c1`, for which the inhibition was 6.57%.

As for `O=C(/C=C/c1ccc(Cl)c(Cl)c1)NCCCCCCN1CCN(C(=O)Nc2ccc(C(F)(F)F)cc2)CC1`, the inhibition amounted to 3.11%.

In the case of `COc1ccc2nccc([C@@H](O)CN3CCC(NCc4ccc5nnsc5c4)CC3)c2c1`, the inhibition is 0.44%.

For `O=C(N[C@H](Cc1ccc(Cl)cc1)C(=O)N1CCN(c2ccnc3cc(Cl)ccc23)CC1)[C@H]1Cc2ccccc2CN1`, the inhibition is -0.43%.

Regarding `Nc1ncc(-c2cn[nH]c2)cc1-c1nc2ccc(F)cc2[nH]1`, the inhibition is 3.29%.

Regarding `COc1ccc(/C=C/C(=O)Nc2ccc(-c3ccncc3)cc2)cc1CCCN(C)C`, the inhibition came out at 5.55%.

With `N#Cc1c(N)nc(SCC(=O)Nc2cc(C(F)(F)F)ccc2Cl)c(C#N)c1-c1cccs1`, the inhibition was determined as 0.77%.

In the case of `CCCN(CCCN(CCCN(CCC)C(C)C)c1cc(C)nc(Nc2ccc(Cl)cc2)n1)C(C)C`, the inhibition is 7.26%.

With `c1ccc(-c2ccc(-c3csc(Nc4ccncc4)n3)cc2)cc1`, the inhibition was determined as 1.9%.

As for `COc1cccc(C(=O)NCCc2cccc(Cl)c2)c1Oc1ccccc1`, the inhibition came out at 2.48%.

For `CN1CCN(Cc2ccc(-c3cc4nccc(Nc5ccc(Oc6ccccc6)cc5)c4cc3Cl)o2)CC1`, the inhibition turned out to be 2.5%.

On to `Cc1noc(C)c1CN1Cc2ccccc2OC2(CCN(Cc3c[nH]c4cnccc34)CC2)C1`, for which the inhibition is -0.56%.

`O=C(/C=C/c1ccc(Cl)c(Cl)c1)NCCCCCCN1CCCN(C(=O)Nc2cc(Cl)cc(Cl)c2)CC1`: the inhibition turned out to be 0.41%.

Consider `CC(=O)Nc1ccc(CN2CCN(C(c3ccc(F)cc3)c3ccc(F)cc3)CC2)cc1`, for which the inhibition turned out to be 3.45%.

`COc1cc(NC(=O)/C=C/c2cc3ccccc3n2C)ccc1OCCN(C(C)C)C(C)C`: the inhibition was 4.39%.

In the case of `COc1cc2nc(NCC3CCCO3)n3nc(-c4ccccc4)nc3c2cc1OC` (stereo not given), the inhibition came out at 6.19%.

Consider `Cc1ccc2[nH]c(-c3cc(-c4cccc(CCN5CCOCC5)c4)cnc3N)nc2c1`, for which the inhibition was determined as 5.93%.

For `O=C(Nc1ccc(CN2CCN(S(=O)(=O)c3cccc(Cl)c3)CC2)cc1)c1cccs1`, the inhibition was 2.08%.

For the compound `Cc1cc(-c2cccc3c(NC(=O)N4CCc5cc6nccc(N7CCN8CCC[C@H]8C7)c6cc54)cccc23)cc(C)n1`, the inhibition is 2.56%.

For `CCN(CC)CCCC(C)Nc1cc(C)nc2cc(Cl)ccc12` (stereo not given), the inhibition worked out at 1.6%.

Turning to `CCc1ccc(-c2nc3cc(NC(=O)c4ccc([N+](=O)[O-])o4)ccc3o2)cc1`, the inhibition is 2.33%.

With `CN(CCCNCc1cccc2ccccc12)CCCNCc1cccc2ccccc12`, the inhibition came out at 0.53%.

For the compound `COc1ccc(Cc2nc3c(n2C(C)=O)SC(c2ccc(Cl)c(Cl)c2)=NN3C(C)=O)cc1`, the inhibition is 5.48%.

As for `O=C(/C=C/c1ccc(Cl)c(Cl)c1)N1CCC(CN2CCC(c3c[nH]c4ncccc34)CC2)CC1`, the inhibition is 3.52%.

Turning to `O=S(=O)(NCCN1CCCC1)c1ccc(-c2cccc(CNCc3ccc(F)cc3)c2)cc1F`, the inhibition came to 5.71%.

Turning to `CCNC1=NC2=C(CC(C(C)(C)C)CC2)C2(CCC(C(C)(C)C)CC2)S1` (stereo not given), the inhibition turned out to be 4.3%.

In the case of `O=C(NCc1cccc(CN2CCOCC2)c1)c1cc(Br)cc(N2CCN(c3ccncc3)CC2)c1`, the inhibition stood at 0.81%.

As for `CNC(=O)c1cnc(Nc2ccc(N3CCOCC3)cc2)nc1Nc1cccc(O)c1`, the inhibition was found to be 5.41%.

A word on the inhibition: it is the relative decrease from the control value, in per cent.

The values above are taken from ChEMBL document CHEMBL3433997, “St. Jude Leishmania screening dataset” (2016).
